Measurements published in PubChem BioAssay AID463173 (ICCB-Longwood Screening Facility, Harvard Medical School, 2010).
Out of some 52,000 compounds screened, about 4,300 (8.3%) were called active. Cut-off read from the data, not from the text of the source: active = survival mostly below about 52% (no sharp cut-off); inactive = mostly above about 56%. Many of the other results were omitted from the sample, so actives are more common in it than they were.

test system: DeltatarO mutant; assay: S. aureus survival, RN4220 and DeltatarO strains – OD600, teichoic acid synthesis inhibitors, primary screen (AID 463173); conditions: S. aureus RN4220 wild type/DeltatarO growth, OD600, 18 h, active compounds read low, screened at 18.75 µg/mL (by protocol)

SMILES | survival
O=C(NCC1CCCO1)C1CC(c2ccccc2O)=NO1 (stereo not given) | 91% (inactive)
CC1CCc2[nH]nc(C(=O)O)c2C1 (stereo not given) | 93% (inactive)
Cc1ccc(C(C)C)c(OCC(=O)Nc2cccc(NC(=O)c3ccco3)c2)c1 | 10% (active)
NC(=O)CN1CCN(Cc2ccc3c(c2)OCO3)CC1 | 76% (inactive)
COc1ccc(N(C)C(C)=O)cc1 | 91% (inactive)
COc1cc2c(cc1NC(=O)COc1ccc(Cl)cc1)oc1ccccc12 | 46% (active)
O=C(NCCn1cc(SCc2ccc(F)cc2)c2ccccc21)c1c(F)cccc1F | 53% (active)
COc1ccc(NC(=O)CSc2nc3c(oc4ccccc43)c(=O)n2-c2ccccc2)cc1OC | 63% (inactive)
Cc1cccc(-c2nc(CS(=O)CC(=O)NCc3ccc(Cl)cc3)c(C)o2)c1 (stereo not given) | 61% (inactive)
CCOc1ccc(NC(=O)CC2C(=O)N(c3cccc(C)c3)C(=O)N2Cc2cccs2)cc1 (stereo not given) | 89% (inactive)
COc1ccc(-n2c(SCC(=O)NCc3ccco3)nc3c([nH]c4ccccc43)c2=O)cc1 | 102% (inactive)
COc1ccccc1-c1nc(CNC(=O)Nc2ccccc2)c(C)o1 | 98% (inactive)
Cc1cc(C)c2[nH]c(=O)c(C(c3nnnn3C(C)(C)C)N(CCc3ccc(F)cc3)Cc3ccco3)cc2c1 (stereo not given) | 87% (inactive)
COc1cc(/C=C/c2nc(C#N)c(N3CCCCC3)o2)cc(OC)c1OC | 89% (inactive)
Cc1ccc(CN(C(=O)COc2ccc(C(C)C)cc2)C2CCS(=O)(=O)C2)o1 (stereo not given) | 87% (inactive)
CCOC(=O)C(CC)Sc1nnc2[nH]c(=O)cc(C)n12 (stereo not given) | 52% (active)
CCOc1ccc(Nc2nc(N)c(C(=O)c3ccccc3Cl)s2)cc1 | 0% (active)
Cn1cc(C(c2ccccc2)c2ccc(Cl)s2)c2ccccc21 (stereo not given) | 102% (inactive)
COc1ccc(NC(=O)C(=O)NCC(c2cccnc2)N2CCc3ccccc32)cc1OC (stereo not given) | 61% (inactive)
CC(=O)c1ccc(NC(=O)CCn2nc(C)c(S(=O)(=O)N3CCC(C)CC3)c2C)cc1 | -5% (active)
CCN(CC)S(=O)(=O)c1cccc(C(=O)NCc2ccccc2)c1 | 49% (inactive)
COc1ccc(CCNC(=O)CCCCn2c(=O)c3ccccc3n(CC(=O)Nc3c(C)cccc3C)c2=O)cc1OC | 115% (inactive)
Cc1cc(Nc2cccc(C(F)(F)F)c2)nc2ccc(NC(=O)Cc3ccc(Cl)cc3)cc12 | 101% (inactive)
CCOC(=O)C1=C(CS(=O)(=O)c2cccc(C(F)(F)F)c2)NC(=O)NC1c1cccc(OC)c1 (stereo not given) | 48% (inactive)

SMILES | survival
COc1ccc(S(=O)(=O)c2cn(C)c3cc(N4CCOCC4)c(F)cc3c2=O)cc1 | 96% (inactive)
N#C/C(=C\C1CC=CCC1)c1nc2ccccc2[nH]1 (stereo not given) | 86% (inactive)
COc1ccc(C(=O)c2sc3nc(-c4ccc(C)cc4)cc(C(F)(F)F)c3c2N)cc1 | 134% (inactive)
Cc1ccc(C(=O)Nc2ccc3oc(-c4ccccc4C)nc3c2)cc1 | 65% (inactive)
COc1ccccc1N1CCN(C(=O)Cn2c(=O)n3nc(-c4cccc(F)c4)nc3c3ccccc32)CC1 | 71% (inactive)
CC(=O)Nc1cccc(NC(=O)Cc2csc(COc3cccc(C)c3)n2)c1 | 89% (inactive)
Cc1ccc(OCCn2c(CCNC(=O)C3CCCCC3)nc3ccccc32)cc1 | 61% (inactive)
COC(=O)c1c(SC)nc2ccccc2c1OCc1ccc(C)cc1C | 46% (active)
COc1ccc(NC(=O)Cn2c(=O)n(CCCC(=O)NCc3ccccc3Cl)c(=O)c3ccccc32)c(OC)c1 | 125% (inactive)
COc1ccc(CNC(=O)Cn2c(=O)nc(-c3ccccc3)c3ccccc32)cc1OC | 89% (inactive)
Cc1ccc(OCc2nc3ccccc3n2CCOc2ccc(Cl)cc2)cc1 | 15% (active)
CC(C)(C)C1CCc2onc(C(=O)Nc3sc4c(c3C#N)CCCC4)c2C1 (stereo not given) | 105% (inactive)
Cc1ccc2occ(CC(=O)N(Cc3ccc(N(C)C)cc3)C3CCS(=O)(=O)C3)c2c1 (stereo not given) | 74% (inactive)
CCOc1ccc(CCNC(=O)c2cc3c(=O)n(CC)c4ccccc4c3s2)cc1OCC | 60% (inactive)
O=C(Nc1ccc(O)c(-c2nc3ccccc3o2)c1)c1ccco1 | 71% (inactive)
COc1ccccc1-n1c(=O)n(C)c2c(C(N)=O)nc(-c3cccc(OC)c3OC)nc21 | 83% (inactive)
CCOc1ccccc1-c1noc(CCCC(=O)Nc2cccc(C(F)(F)F)c2)n1 | 61% (inactive)
Cc1cccc(Cc2c(C)nc3nc(SCC(=O)NCc4ccccc4)nn3c2C)c1 | 40% (active)
COc1ccc(-c2nnc(SCCOc3ccccc3C)o2)cc1OC | 64% (inactive)
Cc1nc2c(C(=O)N(C)Cc3ccccc3)c[nH]n2c(=O)c1Cc1ccc(Cl)cc1 | 88% (inactive)
O=C(Cn1nnc(-c2cccc(C(F)(F)F)c2)n1)NCc1ccc(F)cc1 | 77% (inactive)
COc1cc(Nc2nc(-c3ccc(OC)c(OC)c3)nc3ccccc23)cc(OC)c1 | -2% (active)
CC(C)CC(=O)NCC1(N(C)C)CCCCC1 | 84% (inactive)
Cc1oc(-c2cccc(Br)c2)nc1CSc1nc2ncccc2[nH]1 | 78% (inactive)

SMILES | survival
CNC(=O)c1c(-c2ccccc2)oc2ccc(OC)cc12 | 90% (inactive)
CCOc1cc(CNC(=O)c2cc(-c3ccccc3)n[nH]2)cc(OCC)c1OCC | 98% (inactive)
CCN1CCN(c2cc(C)c3cc(NC(=O)c4cc(Cl)ccc4OC)ccc3n2)CC1 | 8% (active)
Cc1ccc(C(=O)Nc2nnc(S(=O)(=O)N(C)Cc3ccc(Cl)cc3)s2)cc1 | 99% (inactive)
CCN(CC)c1cc(C)c2cc(NC(=O)c3ccccc3Cl)ccc2n1 | 55% (inactive)
COc1ccc(-c2csc(NC(=O)C(C)C)n2)cc1 | 84% (inactive)
CCOC(=O)c1cnn2c(C(F)(F)F)cc(-c3ccc(Br)cc3)nc12 | 102% (inactive)
CCc1ccc(C2C(C#N)=C(N)Oc3cc(N)ccc32)cc1 (stereo not given) | 102% (inactive)
COc1ccc(CNC(=O)c2sc3nc[nH]c(=O)c3c2C)cc1 | 75% (inactive)
O=C(N/N=C/c1ccco1)C1CN(S(=O)(=O)c2ccccc2)CCN1S(=O)(=O)c1ccccc1 (stereo not given) | 1% (active)
Cc1nc(SCC(=O)Nc2ccccc2C)cc(-c2ccccc2)n1 | 53% (inactive)
Cc1ccc(C)c(NC(=O)CSc2nncn3c2cc2sccc23)c1 | 69% (inactive)
O=C(c1ccccc1)n1nnc2ccccc21 | 106% (inactive)
Fc1ccc(C(Nc2ccccc2Cl)c2nnc(-c3ccccc3Cl)o2)cc1 (stereo not given) | 83% (inactive)
Cn1ccc2cc(S(=O)(=O)N3CCCN(C(=O)Nc4ccccc4Br)CC3)ccc21 | 67% (inactive)
CC(=O)Nc1ccc2c(c1)n(C)c(=O)n2C | 85% (inactive)
CCOC(=O)c1nc(Nc2ccc(OC)cc2)c2ccccc2n1 | 153% (inactive)
Cc1ccc(C)c2c(N)c3c(nc12)CCCCC3 | 96% (inactive)
CCC(CO)NC(=O)C(=O)Nc1c2c(nn1-c1ccc(F)cc1)CSC2 (stereo not given) | 80% (inactive)
N#Cc1ccc(C(=O)Nc2ccc(Cl)c(-c3nc4cc(Cl)ccc4o3)c2)c(F)c1 | 28% (active)
Cc1c(C(=O)Nc2cccc(F)c2)sc2nc(-c3cc4ccccc4oc3=O)[nH]c(=O)c12 | 37% (active)
COc1cc2ccccc2cc1C(=O)Nc1ccc2oc(-c3ccc(Cl)cc3)nc2c1 | 59% (inactive)
